SNCA expr inh: reduces expression of the alpha-synuclein gene; HEK-293 SNCA-luciferase knock-in, luminescence, 24 h; Potency, µM (doses to about 57.2 µM), for inactives: at the top dose activity change, negative = inhibition, hits mostly inhibitors; 140,000 compounds, 0.17% hits; AID 1671194;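 also: potency is read from the fitted curve at half-maximal effect; plate controls were DMSO cells for no effect and cell-free wells for full effect; nearly all actives have a fitted effect of over 45% in size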
KDM5B inhibitor: inhibitors of human KDM5B histone demethylase; 220,000 compounds, 2.6% hits; AID 1347165; Potency, µM (highest dose often 57.7 µM), most hits filed as inhibitors; KDM5B demethylase, FDH-coupled NADH fluorescence (FDH is formaldehyde dehydrogenase); Q9UGL1; also: potency is read from the fitted curve at half-maximal effect; 0% is about no effect; nearly all actives have a fitted effect of over 70% in size
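Inhibition is measured as reduced NADH fluorescence generation from FDH coupling to formaldehyde release. Truncated KDM5BΔAP at 200 nM final acts on H3K4me3 peptide (12.5 µM in substrate mix) in pH 7.5 HEPES buffer with Tween-20, 30 min, room temperature.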
IP6K1 inh: IP6K1 kinase inhibition; Q92551; IP6K1 kinase, ADP-Glo luminescence, 2 h; active compounds read low; activity change, % (series mostly up to about 58 µM); 140,000 compounds, 0.81% hits; AID 1645851; in the data active = activity change below about -25%; also: % is scaled to controls: 0 for no effect and ±100 for the full control effect
Target sequence (Q92551 whole entry, looked up): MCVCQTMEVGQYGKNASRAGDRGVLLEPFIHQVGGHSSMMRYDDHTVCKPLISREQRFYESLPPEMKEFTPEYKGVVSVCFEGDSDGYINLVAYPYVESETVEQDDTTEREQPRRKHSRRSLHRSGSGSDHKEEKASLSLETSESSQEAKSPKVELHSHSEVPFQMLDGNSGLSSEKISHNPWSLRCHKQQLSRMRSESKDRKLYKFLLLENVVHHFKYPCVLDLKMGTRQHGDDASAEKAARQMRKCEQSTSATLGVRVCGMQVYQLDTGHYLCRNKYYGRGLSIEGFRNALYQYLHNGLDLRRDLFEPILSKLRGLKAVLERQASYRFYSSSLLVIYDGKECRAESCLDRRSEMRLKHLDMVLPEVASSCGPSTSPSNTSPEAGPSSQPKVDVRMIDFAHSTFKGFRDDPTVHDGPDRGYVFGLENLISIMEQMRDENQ
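ADP-Glo luminescence measures ADP made by human IP6K1 during a 2 h RT reaction with ATP/IP6 (mix at 1.3 mM/130 uM); top library doses 57.5 and 19.1 uM final.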
SNCA viab count: cell viability loss counter-screen | AID 1671193 | HEK-293-SNCA-luc viability, GF-AFC fluorescence, 24 h | 150,000 compounds, 0.12% hits | Potency, µM (series often up to 57.1 µM), without a hit: at the highest dose activity change, negative = cytotoxicity, actives largely listed as cytotoxic;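 also: potency is read from the fitted curve at half-maximal effect; 0% = DMSO-treated cells and -100% = medium-only wells without cells; nearly all actives have a fitted effect of over 30% in size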
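HEK-293-SNCA-luc cells (1500/well) plated 24 h, then exposed 24 h to a dilution series; GF-AFC added 30 min at 37C, fluorescence 405/540 nm; normalised to medium-only and DMSO wells, Hill fit.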
IP6K1 conf: confirmation of human IP6K1 inhibitors; 1,200 compounds, 13% hits; Potency, µM (series often up to 49 µM), for inactives: at the top dose activity change, negative = inhibition, usual class: inhibitors; recombinant IP6K1 kinase, ADP-Glo luminescence, 2 h; shares compounds with IP6K1 inh; also: potency is read from the fitted curve at half-maximal effect; % is scaled to controls: 0 for no effect and ±100 for the full control effect; nearly all actives have a fitted effect of over 65% in size
* marks the source's active call; other numbers are inactive results; [ ] = remark or other dose. Shown are actives, neighbours in structure and some others; about 2.9% of the full set was active somewhere. Unless noted, calls follow the shape of the dose curve; as a rule, active = well fitted curve in the direction sought with a large enough effect; inconclusive = small, poorly fitted or top-dose-only effect, or another doubt; inactive = no such curve, though single readings can be large; an effect the other way counts as inactive or inconclusive.

For Nc1nc2c(s1)C(c1cccc(F)c1)CC(=O)N2 (centres undefined) the results were SNCA expr inh 67.7%, KDM5B inhibitor inactive, IP6K1 inh -31.2*, SNCA viab count 0.0% and IP6K1 conf inconclusive.
O=c1cnc2cnc(N3CCOCC3)nc2n1Cc1ccc(F)cc1 was read as SNCA expr inh -13.2% and SNCA viab count -21.4%.
O=C(c1ccc2c(c1)OCO2)N1CCC2(CC1)C(=O)Nc1ccccc12 was read as SNCA expr inh -9.3%, KDM5B inhibitor inactive, IP6K1 inh -33.0*, SNCA viab count -5.0% and IP6K1 conf inconclusive.
Screening COc1ccc(S(=O)(=O)N2CCC3(CC2)CC(N2CCOCC2)CCO3)cc1 (centres undefined) returned SNCA expr inh -24.7%, KDM5B inhibitor inactive, IP6K1 inh -25.7*, SNCA viab count -8.0% and IP6K1 conf -16.1%.
`O=C(NC1CC1)c1cc(-c2ccccc2F)cc2c1OCCN2Cc1cccnc1` gave SNCA expr inh 32.3%[87.6 µM], KDM5B inhibitor 31.6µM*, IP6K1 inh -25.7*, SNCA viab count inconclusive and IP6K1 conf inconclusive.
`Cn1nc(-c2ccccc2F)c2cc(C(=O)NCc3ccc(Cl)cc3)sc21` gave SNCA expr inh inconclusive, KDM5B inhibitor inconclusive, IP6K1 inh -38.7*, SNCA viab count inconclusive and IP6K1 conf inconclusive.
Cc1cnc(NC(=O)c2ccc3c(c2)OCCN(CCC(F)(F)F)C3)s1 was read as SNCA expr inh 71.0%[87.6 µM], KDM5B inhibitor inactive, IP6K1 inh -4.0 and SNCA viab count -11.3%[87.6 µM].
Screening Cc1cc(SCc2sc(-c3ccc(C(F)(F)F)cc3)nc2C)ccc1OCC(=O)O returned SNCA expr inh 34.4%, IP6K1 inh -29.2*, SNCA viab count 3.6% and IP6K1 conf 10.3µM*.
`COc1ccc(CN2CCN(S(=O)(=O)c3ccccc3)CC2)c(OC)c1` gave SNCA expr inh -3.3%, KDM5B inhibitor inconclusive, IP6K1 inh -48.6*, SNCA viab count -6.2% and IP6K1 conf -3.0%.
COc1cccc(NC(=O)c2cnc(SCC(=O)N3CCCc4ccccc43)n(C)c2=O)c1 was read as SNCA expr inh 9.4%, KDM5B inhibitor inactive, IP6K1 inh -27.5*, SNCA viab count -3.3% and IP6K1 conf -2.6%.
Screening O=C(NCCc1nc(-c2ccccc2)cs1)c1ccc2nccn2c1 returned SNCA expr inh -11.3%, KDM5B inhibitor inconclusive, IP6K1 inh -41.1*, SNCA viab count inconclusive and IP6K1 conf inconclusive.
O=C(NC1CCN(c2nc3ncccc3o2)CC1)c1ccccc1Cl was read as SNCA expr inh 24.5%, KDM5B inhibitor inconclusive, IP6K1 inh -10.7 and SNCA viab count -3.7%.
COCc1cc(C)nc2sc3c(c12)NC(c1ccc(O)c(OC)c1)N(c1ccccc1)C3=O (centres undefined) was read as SNCA expr inh 73.4%, KDM5B inhibitor inconclusive, IP6K1 inh -7.1 and SNCA viab count inconclusive.
`COc1ccccc1-c1[nH]nc2ncc(-c3cccnc3OC)nc12` gave SNCA expr inh -9.1%[87.6 µM], KDM5B inhibitor inactive, IP6K1 inh 14.7 and SNCA viab count 1.4%[87.6 µM].
CCCC(=O)NCc1cc2c(nc1OC)CN(C1CCCC1)C2=O was read as SNCA expr inh 5.5%, KDM5B inhibitor inactive, IP6K1 inh -0.5 and SNCA viab count 1.8%.
For COCCNC(=O)c1cnc2c(c1)N(C(=O)Cc1cn(C)c3ccccc13)CCC2 the results were SNCA expr inh -27.7%[87.6 µM], KDM5B inhibitor inconclusive, IP6K1 inh 6.5 and SNCA viab count -10.3%[87.6 µM].
Screening Cc1ccc(-c2nc(S(=O)(=O)c3ccc(Cl)cc3)c(N3CCCCC3)o2)cc1 returned SNCA expr inh 0.9%, KDM5B inhibitor inconclusive, IP6K1 inh -34.2*, SNCA viab count 21.0% and IP6K1 conf inconclusive.
`C#C[C@]1(O)CC[C@H]2[C@@H]3CCc4cc(OC)ccc4[C@H]3CC[C@@]21C` gave SNCA expr inh 31.2%[25.6 µM], IP6K1 inh -26.6*, SNCA viab count -19.7%[23.9 µM] and IP6K1 conf inconclusive.
Screening O=C(c1ccc2c(c1)OCO2)N1CCCC2(C1)Nc1cccnc1NC2=NC1CCCC1 (centres undefined) returned SNCA expr inh 13.1%, KDM5B inhibitor inconclusive, IP6K1 inh 13.7 and SNCA viab count -24.0%.
For Cc1ccc(/C=C/c2onc(C)c2S(=O)(=O)N2CCC(C(=O)N(CCC(C)C)Cc3ccco3)CC2)cc1 the results were SNCA expr inh 9.1%, KDM5B inhibitor inactive, IP6K1 inh -38.1*, SNCA viab count 2.8% and IP6K1 conf -9.3%.
Screening CC(=O)Nc1ccc(NC(=O)c2cc(-c3ccncc3)cn2Cc2ccccc2C)cc1 returned SNCA expr inh 29.6%, KDM5B inhibitor inconclusive, IP6K1 inh -10.5 and SNCA viab count -18.0%.
Screening Cc1cccc(OCCCCn2c(C3CC(=O)N(c4ccc(C)cc4C)C3)nc3ccccc32)c1 (centres undefined) returned SNCA expr inh inconclusive, KDM5B inhibitor inconclusive, IP6K1 inh -39.2*, SNCA viab count inconclusive and IP6K1 conf -18.5%.

Screens deposited in PubChem BioAssay by National Center for Advancing Translational Sciences (NCATS).
